From PubChem BioAssay AID651815 (National Center for Advancing Translational Sciences (NCATS), 2012)
Screen size: about 2,100 compounds; about 1,100 (52%) were called active. Inconclusive results (about 29%) are left out. The call rests on the fitted dose curve; in most records, active means well fitted inhibition curve with a large enough effect; inconclusive means small, poorly fitted or top-dose-only effect; inactive means no such curve, though single readings can be large or run the other way. So high a share suggests a set chosen from earlier hits. This is one part of the list.

Target: DNA dC->dU-editing enzyme APOBEC-3F (Homo sapiens) (UniProt Q8IUX4)
Sequence (Q8IUX4 whole entry, looked up): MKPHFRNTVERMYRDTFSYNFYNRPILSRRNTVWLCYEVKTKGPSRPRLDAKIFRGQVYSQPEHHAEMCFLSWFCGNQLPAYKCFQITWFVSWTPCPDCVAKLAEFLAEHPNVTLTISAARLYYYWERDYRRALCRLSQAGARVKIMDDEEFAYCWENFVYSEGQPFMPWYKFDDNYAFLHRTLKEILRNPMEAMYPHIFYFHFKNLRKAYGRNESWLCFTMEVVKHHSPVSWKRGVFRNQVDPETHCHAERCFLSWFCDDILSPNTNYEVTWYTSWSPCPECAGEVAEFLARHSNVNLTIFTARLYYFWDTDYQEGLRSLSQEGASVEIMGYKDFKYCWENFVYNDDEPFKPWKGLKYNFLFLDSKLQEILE
Experiment: qHTS for inhibitors of Vif-A3F interactions: Cherry picks counterscreen; further: nearly all actives have a fitted effect of over 65% in size
Conditions: HeLa A3F-eYFP/Vif cells, eYFP fluorescence, 24 h; series mostly up to 46.1 µM; activity, negative = inhibitor: at the top concentration
Summary of the method: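 HeLa cells stably expressing A3F-eYFP and Vif, cultured overnight, then treated 24 h at 37 degrees C with compounds at several concentrations; yellow fluorescence (488 nm Ex/500-530 nm Em) imaged on Acumen; MG132 positive control.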
On the % scale 0 is the no-effect control and ±100 the full control effect; potency means the concentration at half of the fitted maximal effect.

SMILES	Potency	activity, negative = inhibitor
C=C(/C=C/c1ccc(N(C)C)cc1)c1nc2ccccc2s1	18.4 µM (active)	
CCCCOc1ccc(-c2cc(C(F)(F)F)c(C#N)c(SCC(=O)O)n2)cc1	18.4 µM (active)	
CCN(CCCN(C)C)c1ccc(/C=C/c2ccnc3ccccc23)cc1	20.6 µM (active)	
Cc1cc(C)cc(NC(=O)Cn2c(=O)oc3cc(S(=O)(=O)N4CCC(C)CC4)ccc32)c1	12.5 µM (active)	
COC(=O)C1C2CC3c4[nH]c5cc(OC)ccc5c4CCN3CC2CC(OC2CCCCO2)C1OC (stereo not drawn)		-27.1% (inactive)
Cc1ccc(S(=O)(=O)c2cc3ccccc3oc2=Nc2ccc3c(c2)OCO3)cc1		-12.3% (inactive)
Cc1nc(SCC(=O)c2ccccc2)c(C#N)c(-c2ccco2)c1C(=O)NCc1ccco1		-16.1% [at 36.9 µM] (inactive)
CCC1CCCCN1CCCNC(=O)c1ccc2c(c1)N(Cc1ccccc1F)C(=O)c1ccccc1S2(=O)=O (stereo not drawn)	4.11 µM (active)	
COc1ccc(NC(=O)CN2C(=O)C3(SCC(=O)N3c3ccccc3)c3ccccc32)cc1Cl (stereo not drawn)		0.792% (inactive)
COc1cc(/C=C2/CCC/C(=C\c3cc(O)c(OC)c(Cl)c3)C2=O)cc(Cl)c1O	13 µM (active)	
CN(C)c1ccc(/C=C/c2ccnc3c(Cl)ccc(Cl)c23)cc1	5.17 µM (active)	
COC(=O)c1sc2cc([N+](=O)[O-])cc(SCC(C)C)c2c1N	11.6 µM (active)	
Cc1cc([N+](=O)[O-])ccc1-c1ccc(/C=N/NC(=O)c2ccc(Br)o2)o1	20.6 µM (active)	
C/C(=N\NC(=O)c1cc(C)nc2ccccc12)c1ccncc1		-7.52% [at 36.9 µM] (inactive)
CC1(C)CCN2CCC(C)(C)c3c(O)ccc1c32	14 µM (active)	
CCOc1cc(N(CC)CC)ccc1/C=C(/C#N)c1nc2ccccc2[nH]1		47.3% (inactive)
CN(C)c1ccc(/C=C/c2ccnc3c(N)cccc23)cc1	18.4 µM (active)	
COc1ccc2nc(SCC(=O)N3CC(=O)Nc4ccccc43)c(C#N)cc2c1	16.4 µM (active)	
CCOC(=O)c1[nH]c(C)c(C(=O)Nc2cc(OC)ccc2OC)c1C	1.77 µM (active)	
CC(=O)N1CCc2c(sc(NC(=O)CSc3ccccc3)c2-c2nc3ccccc3s2)C1	16.4 µM (active)	
N#Cc1ccc(-c2cccs2)nc1SCc1c(F)cccc1Cl	3.66 µM (active)	
COc1ccc(NC(=O)C2(C)Cc3c(-c4cccc(C(N)=O)c4)ccnc3O2)cn1 (stereo not drawn)	12.5 µM (active)	
C[n+]1ccc(/C=C/c2c[nH]c3ccc(F)cc23)cc1	8.2 µM (active)	
O=C1S/C(=C/c2ccc(N3CCOCC3)o2)C(=O)N1Cc1ccc(F)cc1	5.59 µM (active)	
CCOc1ccccc1N1CC(c2nc3ccccc3n2Cc2c(C)cc(C)cc2C)CC1=O (stereo not drawn)		-29.7% (inactive)
CC[N+](C)(C(=O)O)/C(=C\c1ccccc1)c1ccnc2ccccc12 (stereo not drawn)	18.4 µM (active)	
COc1ccccc1OCC(=O)NNC(=O)Nc1ccc(Cl)cc1	15.8 µM (active)	
CCCOc1ccccc1C1CC(=O)NC2=C1C(=O)CCC2 (stereo not drawn)	7.04 µM (active)	
